Bioassay records from PubChem.
This is a sample that favours compounds with a hit; in the whole collection about 7.3% have one here.
KinaseGlo FLuc: counter-screen: inhibitors of Kinase-Glo firefly luciferase | Q27757 | Kinase-Glo luciferase, ATP luminescence, 8 min | Potency, µM (doses to about 38.3 µM), for inactives: at the top dose activity change, negative = inhibition, hits mostly inhibitors | 200,000 compounds, 0.28% hits; further: on the % scale 0 is the no-effect control and ±100 the full control effect; nearly all actives have a fitted effect of over 60% in size
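Luminescence was the read-out, taken after 8-minute incubation at ambient temperature. Luciferase turned over luciferin with 10 uM ATP in imidazole pH 7.2 buffer containing KCl, MgCl2, Tween 20 and BSA.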
SMN2 splice enh: increases expression of the SMN2 splice variant. HEK293 SMN2-luciferase splicing reporter, luminescence, 30-36 h. Potency, µM (highest dose often 46.1 µM), for the others: at the highest dose activity change, positive = activation, usual class: activators. 210,000 compounds, 2.8% hits. AID 1458; further: % of control where 0% means no effect; nearly all actives have a fitted effect of over 55% in size
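HEK293 cells carry an SMN2 minigene-luciferase reporter in which exon 7 inclusion puts luciferase in frame. Cells were seeded at 2000 cells/well, attached for 10-12 hours, then exposed to compounds for 30-36 hours at 37C before ONE-Glo luminescence.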
NPC1 promoter act: activates the NPC1 promoter; Huh7 NPC1 promoter luciferase reporter, 24 h; AID 485313; 320,000 compounds, 2.4% hits; Potency, µM (series often up to 9.22 µM), without a hit: at the highest dose activation, actives largely listed as activators; further: % of control where 0% means no effect; nearly all actives have a fitted effect of over 60% in size
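Compounds in DMSO were transferred onto Huh7 NPC1-luciferase reporter cells pre-incubated 2 h; after 24 h at 37 °C, Amplite reagent was dispensed and luminescence recorded 10 min later.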
ELG1 genotox: inducers of genotoxicity in HEK293T ELG1-luciferase cells | AID 504466 | HEK293T ELG1-luciferase reporter, luminescence, 16 h | 330,000 compounds, 1.3% hits | Potency, µM (series often up to 46 µM), for the others: at the highest dose activity change, positive = activation, hits mostly activators; further: % of control where 0% means no effect; nearly all actives have a fitted effect of over 60% in size
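Genotoxicity was scored as increased ELG1-luciferase reporter signal, measured by ONE-Glo luminescence (30 min, room temperature). Compound or vehicle exposure of the HEK293T reporter cells lasted 16 hr at 37°C.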
Rab9 promoter act: activators of Rab9 promoter; Potency, µM (series often up to 9.22 µM), for the others: top-dose activation, negative = inhibition, hits mostly activators; Huh7 Rab9 promoter-luciferase reporter, luminescence, 24 h; 320,000 compounds, 2.8% hits; further: % of control where 0% means no effect; nearly all actives have a fitted effect of over 60% in size
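Huh7 cells stably carrying a Rab9 promoter-luciferase reporter, 1500 cells per well in OP-MEM I with 10% FBS, treated with compound 24 hours at 37C. Luciferase activity read by luminescence after 10 minutes with Amplite reagent.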
FLuc modulator: inhibits or activates purified firefly luciferase, miR-21 counter-screen | P08659 | purified FLuc, Km substrates, luminescence inhibition | Potency, µM (doses to about 57.5 µM), without a hit: at the top dose activity change, negative = inhibition, hits mostly inhibitors | 360,000 compounds, 6.9% hits | AID 588342;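 further: plate controls were vehicle for no effect and reference inhibitor for full effect; nearly all actives have a fitted effect of over 55% in size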
Target sequence (P08659 whole entry, looked up): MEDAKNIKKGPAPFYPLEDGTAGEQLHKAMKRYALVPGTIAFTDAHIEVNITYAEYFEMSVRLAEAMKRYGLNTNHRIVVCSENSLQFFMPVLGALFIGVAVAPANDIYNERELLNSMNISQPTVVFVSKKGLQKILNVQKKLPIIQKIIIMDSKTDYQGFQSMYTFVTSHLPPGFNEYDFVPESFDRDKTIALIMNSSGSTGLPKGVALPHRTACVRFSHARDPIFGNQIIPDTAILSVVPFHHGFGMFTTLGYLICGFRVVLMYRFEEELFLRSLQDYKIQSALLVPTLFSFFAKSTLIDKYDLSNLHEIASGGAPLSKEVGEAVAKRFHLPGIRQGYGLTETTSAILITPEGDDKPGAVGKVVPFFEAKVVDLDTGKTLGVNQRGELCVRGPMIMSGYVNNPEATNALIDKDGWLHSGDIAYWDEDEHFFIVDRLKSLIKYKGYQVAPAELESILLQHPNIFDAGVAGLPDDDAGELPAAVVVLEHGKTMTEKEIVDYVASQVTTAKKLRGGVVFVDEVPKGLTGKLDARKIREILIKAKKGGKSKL
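Purified P. pyralis luciferase, 10 nM final, with Km-level 10 uM D-luciferin and 10 uM ATP in 50 mM Tris acetate pH 7.5, 10 mM Mg acetate, 0.01% Tween-20, 0.05% BSA; 6-point qHTS titration about 60 µM downward; luminescence read.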
* = called active by the depositor; ? = inconclusive; · = no result shown. The call rests on the fitted dose curve; in most records, active means well fitted curve in the direction sought with a large enough effect; inconclusive means small, poorly fitted or top-dose-only effect, or another doubt; inactive means no such curve, though single readings can be large; an effect the other way counts as inactive or inconclusive. Potency means the concentration at half of the fitted maximal effect.

SMILES	KinaseGlo FLuc	SMN2 splice enh	NPC1 promoter act	ELG1 genotox	Rab9 promoter act	FLuc modulator
CC(C(=O)Nc1ccc(S(=O)(=O)N2CCOCC2)cc1)N(c1ccccc1)S(C)(=O)=O (stereo unspecified)	-1%	-3%	-2%	-3%	2%	1%
Cn1c(NC(=O)CCC2CCCCC2)cc(=O)n(C)c1=O	2%	11µM*	4µM*	3.3µM*	1.4µM*	5.4µM*
O=C(NNc1nc2c(F)cccc2s1)C1COc2ccccc2O1 (stereo unspecified)	-1%	18%	7%	4%	-4%	?
Fc1ccc(NC(=S)Nc2cccc3cnccc23)cc1	6%	·	1%	-9%	1%	?
O=C(/C=C/c1ccccc1)OCc1cncs1	0%	7%	29%	?	?	27µM*
CC(C)N(C)CCOC(=O)c1ccccc1Br	-2%	13%	-3%	7%	-2%	3%
CCn1c(=O)cc(SCC(=O)N2CCN(C3CCCCC3)CC2)c2ccccc21	4%	10µM*	-7%	15%	-11%	3%
CC1CCN(c2nn3c(=O)c(C(=O)NCc4ccc(Cl)cc4)cnc3s2)CC1	·	·	·	·	·	-4%
Cc1ccc(Nc2nnc(SCC3CCCCO3)s2)cc1 (stereo unspecified)	1%	?	24%	14%	?	?
CC1CCCN(C(=O)COC(=O)CNC(=O)c2sc3ccccc3c2Cl)C1 (stereo unspecified)	·	·	-4%	-1%	-4%	24µM*
Cc1csc(C(C)NC(=O)c2ccc(OC3CCN(CCc4ccccc4)CC3)cc2)n1 (stereo unspecified)	·	·	4%	0%	-7%	-1%
Cn1c2ccccc2c2nnc(SCc3ccc4nonc4c3)nc21	0%	?	-1%	1%	-2%	-1%
COc1ccc(NC(=O)CSc2nc(N)c3cc4c(nc3n2)CC(C)(C)OC4)cc1	·	·	23%	9%	?	?
COC(=O)c1ccc(Oc2nc(N(C)C)nc(N3CCOCC3)n2)cc1	-7%	-19%	-4%	1%	-1%	1%
COC(=O)c1ccc(NC(=O)c2ccc(NC(=O)c3ccco3)cc2)cc1	·	·	1%	-8%	1%	1%
C=CCn1c(C(C)NC(=O)c2ccccc2)n[nH]c1=S (stereo unspecified)	-1%	-17%	-3%	0%	-2%	2%
COc1ccc(OCC(=O)N/N=C(\C)c2cccs2)cc1	·	·	0%	7%	-1%	?
Cc1ccn2c(Nc3ccc4c(c3)OCO4)c(-c3ccc(N(C)C)cc3)nc2c1	·	16µM*	·	·	·	?
O=c1c(-c2ccccc2)n[nH]c2ccccc12	·	·	2.2µM*	0%	3.5µM*	9.5µM*
O=C(CSc1nnc(SCc2ccc(Cl)cc2)s1)N1CCOCC1	4%	-6%	-15%	0%	0%	15µM*
Cc1ccc2c(cnn2C(=O)CCC(=O)N2CCCCC2)c1	·	·	-1%	-14%	1%	12µM*
CC(=O)Cc1nsc(Nc2ccc(F)cc2)n1	0%	24%	4%	11%	19%	-6%
CCc1cc(C(=O)COc2ccc(F)cc2)c(O)cc1O	·	·	3%	12%	27%	?
CC(=O)Nc1ccc(N(C(=O)CNC(=O)c2ccco2)C(C(=O)NCC2CCCO2)c2ccccc2)cc1 (stereo unspecified)	2%	5%	-4%	-1%	1%	3%
CN(C)c1ccc(C=Nc2ccccc2)cc1	1%	-8%	-1%	-1%	1%	0.43µM*
CCOC(=O)c1sc(NC(=O)c2ccncc2)c(C#N)c1C	-6%	-75%	-1%	-4%	-9%	11µM*
Cc1csc(NC(=O)c2ccoc2C)n1	?	13µM*	?	?	?	?
O=C(COC(=O)CC1CCCC1)Nc1cc2c(cc1Cl)C(=O)c1ccccc1C2=O	0%	?	3.5µM*	15µM*	6.3µM*	13µM*
Cc1ccc(CSc2nnc(SCC(=O)N/N=C/C=C/c3ccccc3[N+](=O)[O-])s2)cc1	-4%	-45%	-4%	16%	-5%	1.3µM*
Cc1ccnc(NC(=O)CN2C(=O)c3ccccc3S2(=O)=O)c1	·	·	1%	-1%	2%	-12%
